Inconclusive results are not listed. A call without a number means that no potency is given here. Active and inactive are the calls of the source. The call rests on the fitted dose curve; in most records, active means well fitted inhibition curve with a large enough effect in the signal ratio, with a control signal flat (not every such curve was filed as active); inconclusive means small, poorly fitted or top-dose-only effect, or effect the other way, or a change in a side signal; inactive means flat fitted curve, though single readings scatter; the % refers to the signal ratio.
Potency means the concentration at half of the fitted maximal effect.

The experiment in a line: qHTS Assay for Identification of Small Molecule Antagonists for NFkB Signaling Pathway (AID 895). The following applies: NFkB beta-lactamase reporter cells, FRET ratio 460/530, stimulated with 10 pM TNF alpha; series mostly up to 38.3 µM. As to the method: NIH Molecular Libraries Screening Centers Network [MLSCN]
NIH Chemical Genomics Center [NCGC]
The TNF alpha/NFkB signaling pathway was assayed in NFkB-bla cells (Invitrogen), a ME-180 cervical carcinoma line containing a stably integrated beta-lactamase reporter gene controlled by a NFkB response element. […] The assay was screened at the EC50 of TNF alpha activation to identify inhibitors of TNF alpha/NFkB signaling.
NCGC Assay Protocol Summary:
Cells were trypsinized, washed in assay medium (AM, OPTI MEM with 0.5% fetal bovine serum, 0.1 mM nonessential amino acids, 1 mM sodium pyruvate, 10mM HEPES pH 7.3, 100U/ml penicillin, and 100 ug/ml streptomycin) and plated at 1000 cells/5 uL/well into black clear-bottom 1536 well plates. After an overnight incubation at 37 C and 5% CO2, 23 nL of compound were delivered by a pin tool, 1 uL of TNF alpha (10 pM final concentration in AM) was added and plates were incubated at 37 C for 5 hrs. One uL of LiveBLAzerTM detector mix (Invitrogen) was added, the plates incubated at room temperature for 2 hrs, and fluorescence intensity at 460 and 530 nm emission was measured at 405 nm excitation by an Envision (Perkin Elmer).
In the case of `N[C@H](CCC(=O)N[C@H](CSN=O)C(=O)NCC(=O)O)C(=O)O`, the Potency result was “inactive”. As for `Fc1cccc(/C=N\N=C/c2cccc(F)c2)c1`, the Potency result was “inactive”. In the case of `CNC(=O)Oc1ccc2c(c1)[C@@]1(C)CCN(C)[C@@H]1N2C`, the Potency result is “inactive”. The same measure for `S=C(S)O[C@@H]1C[C@@H]2C[C@H]1[C@@H]1CCC[C@H]21`: “inactive”.

In the case of `C[C@@H]1C[C@@H]2[C@H]3CCC4=CC(=O)C=C[C@]4(C)[C@]3(F)[C@@H](O)C[C@@]2(C)[C@@]1(O)C(=O)CO`, the Potency is 0.01 µM (active). The same measure for `CN1CCN2c3ccccc3Cc3ccccc3[C@@H]2C1`: “inactive”; for `NS(=O)(=O)c1cc2c(cc1Cl)N[C@@H]([C@@H]1C[C@@H]3C=C[C@H]1C3)NS2(=O)=O`: “inactive”; for `CC(C)(C)NC[C@H](O)COc1cccc2[nH]c(=O)[nH]c12`: “inactive”.

`C[C@@](N)(C(=O)O)c1ccc(C(=O)O)cc1`: the Potency result was “inactive”. In the case of `COc1cccc(OC)c1OCCNC[C@@H]1COc2ccccc2O1` it was “inactive”; in that of `C[C@@H]1CCN=C(N)S1`, “inactive”; in that of `N[C@]1(C(=O)O)CCc2cc(C(=O)O)ccc21`, “inactive”. Turning to `Cc1cccc([C@@H]2CN(C)CCc3c2cc(O)c(O)c3Cl)c1`, the Potency result is “inactive”. In the case of `CC(C)NC[C@H](O)c1ccc(NS(C)(=O)=O)cc1` it was “inactive”; in that of `CCCCCCCCCCCCC/C=C\[C@@H](O)[C@@H](N)CO`, “inactive”.

On to `COCCOC(=O)C1=C(C)NC(C)=C(C(=O)OC(C)C)[C@@H]1c1cccc([N+](=O)[O-])c1`, for which the Potency is 7.08 µM (active). On to `O=C1CC[C@H](N2C(=O)c3ccccc3C2=O)C(=O)N1`, for which the Potency entry is “inactive”. In the case of `NCCCCCCNS(=O)(=O)c1cccc2c(Cl)cccc12` it was “inactive”.

The values are drawn from PubChem BioAssay (NCATS).
